Measured values reported in the supplement of paper PMC10338343.
± gives the standard deviation.

test system: MILI (PIWIL2) piRISC loaded with piRNA #1 (26 nt); test: pre-steady-state target cleavage rate (min^-1); guide: piRNA #1 5'p-UGAGGUAGUAGGUUGUAUAGUAUCCA; MIWI and MILI are mouse PIWI proteins and EfPiwi is from a freshwater sponge; tags in brackets are library labels; higher = faster piRNA-guided slicing of the target; details: auxiliary factor: 500 nM mouse GTSF1
Method: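 Cleave-'n-Seq: a library of target RNAs (target site embedded in constant flanks, ACAGCATTCCGCGTTAGTGATATCCG... 5' flank; DNA-blocked outside the site) at 0.1 nM was incubated with 1 nM active mouse MILI or MIWI piRISC (synthetic 5'-monophosphorylated piRNA guide) with or without 500 nM mouse GTSF1 at 33 °C for 1 min to 16 h. Uncleaved targets were sequenced and normalised to non-target controls, and the pooled three trials were fitted to a burst-and-steady-state model to give the pre-steady-state cleavage rate (min^-1; k3 is constrained to at most 1e-4). Sequence is the target site only; target names encode pairing extent (gX:gY) and contiguous / 1-mismatch / 2-mismatch / bulge geometry. Fits with R² ≤ 0 are excluded.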

Going from GGAGACCUUACUAUACAAGCUACAACCUCA to GGAGACCUAUGUUUACAAGCUACUACCUCA, the “pre-steady-state target cleavage rate” value falls from 0.239 ± 0.018 to 0.0793 ± 0.017.

Going from GGAGUGGAUACAAUACAACGUACUACCUCA to GGAGACCAUACUAUACAACCAACUUCCUCA, the “pre-steady-state target cleavage rate” value falls from 0.0223 ± 0.0023 to 0.00585 ± 0.003.

Compared with GGAGACCUAUGAUAUGAACCUACUACGUGA, GGAGAGGAUACUAUACAACCUACUACGCUCA is higher in “pre-steady-state target cleavage rate” value: under 0.0001 for the first, 0.0912 ± 0.013 for the second.

Compared with GGAGACGAUACUUUACAACCUACUAGCUCA, GGAGACCUAUGAUAACAACCUACACCUCA is lower in “pre-steady-state target cleavage rate” value: 0.0695 ± 0.013 for the first, under 0.0001 for the second.

GGAGACCUAUGAAUACAACCUACUACCUGCA and GGAGAGGAUACUAUACAACGUACUAGCUCA are within error of each other in “pre-steady-state target cleavage rate” value: 0.00801 ± 0.004 for the first, 0.00413 ± 0.0037 for the second.

Going from GGAGACCUUACUAUACUACCUACUAGCUCA to GGAGACGAUACUAAACAACCUACUACCUCA, the “pre-steady-state target cleavage rate” value rises from 0.142 ± 0.016 to 0.207 ± 0.016.

Compared with GGAGACGAUACUAUUCAUCCUACUACCUCA, GGAGACGAUACUUUACAACCUACUACCUCA is lower in “pre-steady-state target cleavage rate” value: 0.264 ± 0.021 for the first, 0.189 ± 0.013 for the second.

GGAGUGGAUACUAUACAACCUACUCACCUCA and GGAGUGGAUACUAUACAAGCUACAACCUCA are within error of each other in “pre-steady-state target cleavage rate” value: 0.166 ± 0.02 for the first, 0.142 ± 0.014 for the second.

First: GGAGACCUAUGAUAUGUACCUACUACCUGA
Second: GGAGUGGUUACUAAACAACCUACUACCUCA
The “pre-steady-state target cleavage rate” value of the first is lower: under 0.0001 for the first, 0.161 ± 0.0092 for the second.

Going from GGAGAGGAAUGUAUACAACCUACUACCUCA to GGAGACCUAUGAUUACAACCUACUAGCCUCA, the “pre-steady-state target cleavage rate” value falls from 0.0539 ± 0.0062 to 0.00776 ± 0.0028.

GGAGACCUAACUAUCCAACCUACUACCUCA and GGAGACCUUUCUAUACAACCUACUACCACA are within error of each other in “pre-steady-state target cleavage rate” value: 0.208 ± 0.038 for the first, 0.152 ± 0.018 for the second.

Compared with GGAGACCUAUGAUAACAACCUACCUACCUCA, GGAGUGGAAACUAUACAUCCUACUACCUCA is higher in “pre-steady-state target cleavage rate” value: 0.00593 ± 0.003 for the first, 0.275 ± 0.024 for the second.

First: GGAGACCUUAGUAUACAACCAACUACCUCA
Second: GGAGACGAUACUAUACAACCUACUAUCUCA
The “pre-steady-state target cleavage rate” value of the first is lower: 0.00446 ± 0.0029 for the first, 0.149 ± 0.014 for the second.

Compared with GGAGACCAUACUAUACAACCUACUACCCUCA, GGAGACCAUUCUAUACAACCUACUACCUCA is lower in “pre-steady-state target cleavage rate” value: 0.22 ± 0.024 for the first, 0.136 ± 0.013 for the second.

GGAGACCUAUCUAUACAACCUACUAACUCA and GGAGAGGAUACUUUACAACCUACUACCUGA are within error of each other in “pre-steady-state target cleavage rate” value: 0.0846 ± 0.017 for the first, 0.0593 ± 0.011 for the second.

GGAGACGAUACUAUACAACCCACUACCUCA and GGAGACCUAACUAACAACCUACUACCUCA are within error of each other in “pre-steady-state target cleavage rate” value: 0.0178 ± 0.0039 for the first, 0.0182 ± 0.0067 for the second.

First: GGAGACGAUACUAUACAACCUAGAUCCUCA
Second: GGAGACGUUACUUUACAACCUACUACCUCA
The “pre-steady-state target cleavage rate” value of the first is lower: 0.00708 ± 0.0033 for the first, 0.141 ± 0.01 for the second.

First: GGAGACGAAACUAUACAACCUACUUCCUCA
Second: GGAGAGGACACUAUACAACCUACUACCUCA
The “pre-steady-state target cleavage rate” value of the first is lower: 0.0627 ± 0.022 for the first, 0.185 ± 0.016 for the second.

Compared with GGAGACCUAUGUAUAACAACCUACUACCUCA, GGAGACCUAUGAAUACAACCUACUACCUAA is lower in “pre-steady-state target cleavage rate” value: 0.0151 ± 0.0041 for the first, 0.00505 ± 0.0032 for the second.

Going from GGAGACCUAACUUUACAACCUACUACCACA to GGAGACGAUACUAUACAACGUACUUCCUCA, the “pre-steady-state target cleavage rate” value falls from 0.109 ± 0.024 to 0.0234 ± 0.0059.
